For 15 compounds, growth results are on record in PubChem BioAssay (NCI).

Test systems include T-47D breast; BT-549 breast; MDA-MB-435 melanoma; SW-620 colon; MCF7 breast; HCT-116 colon; HCC-2998 colon; KM12 colon.
Common to all, as to test: NCI-60 one-dose screen, 48 h (100 = growth as untreated, 0 = no growth, -100 = all killed)
What all share (conditions): 10 µM unless noted

Each structure is given as a SMILES string. About 83,000 compounds went through this panel and 20% of them were active in at least one assay; those are over-represented in the sample as a whole.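 Step 1: grow cells in 96-well plates. Step 2: add test compound at a single concentration. Step 3: incubate 48 h. Step 4: record percent growth.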 Unmarked numbers belong to inactive results. The source made the active and inactive calls. How the source made its calls: active means growth percent below 10; inactive means the rest.

As to `COc1cc2c3c(n(CCCN4CCCC4)c(=O)c2cc1OC)-c1cc2c(cc1C3=O)OCO2`, the growth in the assay on T-47D breast was 78.3%; in the assay with BT-549 breast, 82.3%; in the assay on MDA-MB-435 melanoma it was -12.5% (active); in the assay on SW-620 colon it was -63.1% (active); with MCF7 breast, -71.7% (active); with HCT-116 colon it was -84% (active). In addition, the results for the growth in the assay on HCC-2998 colon and with KM12 colon were 42.2% and -23.4% (active), respectively.
On to `Cc1nn(-c2ccccc2)c2nc(CCl)[nH]c(=O)c12`, for which the growth in the assay on T-47D breast was 66%; with BT-549 breast, 100%; in the assay with MDA-MB-435 melanoma, 97.9%; with SW-620 colon it was 85.1%; in the assay on MCF7 breast, 16.4%; in the assay with HCT-116 colon it was 24.9%. In addition, the growth was 108% with HCC-2998 colon and 53.3% in the assay with KM12 colon.
For `O=C1c2cc(Br)ccc2-n2c1nc1cc(Br)ccc1c2=O`, the growth with T-47D breast is 79.7%; in the assay with BT-549 breast it was 124%; in the assay with MDA-MB-435 melanoma, -85.6% (active); in the assay on SW-620 colon, 68%; with MCF7 breast, 59.3%; with HCT-116 colon, 81.8%. The growth in the assay with HCC-2998 colon was 108%; with KM12 colon, 77.5%.
`Oc1ccc(CSc2nnc(-c3ccccc3)o2)c2cccnc12`: the growth was 4.16% (active) in the assay with T-47D breast; 29.4% in the assay on BT-549 breast; 21.8% in the assay on MDA-MB-435 melanoma; 14.5% in the assay on SW-620 colon; 9.21% (active) in the assay with MCF7 breast; 16.6% in the assay with HCT-116 colon. Further, the growth with HCC-2998 colon was 37.6%; with KM12 colon, 17.3%.
Turning to `CN1C(=O)N(C)C2Nn3c(s/c(=C\c4ccccn4)c3=O)=NC21` (centres undefined), the growth in the assay with T-47D breast was 102%; with BT-549 breast, 103%; with MDA-MB-435 melanoma, 99.2%; with SW-620 colon, 105%; in the assay with MCF7 breast, 89.3%; with HCT-116 colon it was 100%. The growth in the assay with HCC-2998 colon is 109%; in the assay with KM12 colon, 106%.
Regarding `O=C(Cn1cc(CN2C(=O)c3ccc([N+](=O)[O-])cc3C2=O)nn1)Nc1ccccc1Br`, the growth was 104% with T-47D breast; 115% in the assay on BT-549 breast; 109% in the assay on MDA-MB-435 melanoma; 97.4% with SW-620 colon; 94.3% in the assay on MCF7 breast; 98.8% with HCT-116 colon. In addition, the growth in the assay with HCC-2998 colon is 101%; in the assay with KM12 colon it was 102%.
For `O=C1NC(=O)c2c1c1c3ccccc3ccc1c1[nH]c3ccccc3c21`, the growth with T-47D breast is 11.8%; with BT-549 breast, 7.84% (active); in the assay with MDA-MB-435 melanoma, 9.08% (active); in the assay with SW-620 colon it was 28.2%; in the assay on MCF7 breast it was 3.61% (active); in the assay with HCT-116 colon, 14.4%. Besides, the growth in the assay with HCC-2998 colon is 46.1%.
Turning to `CCC(CC)N1C(=O)/C(=c2\sc3n(c2=O)C2C(NN=3)N(CC)C(=O)N2CC)c2ccccc21` (centres undefined), the growth was 66.5% in the assay on T-47D breast; 78.6% in the assay on BT-549 breast; -8.32% (active) in the assay on MDA-MB-435 melanoma; 27.2% in the assay on SW-620 colon; 15% in the assay on MCF7 breast; 15.1% with HCT-116 colon. The growth with HCC-2998 colon is 21.7%; in the assay on KM12 colon, 14.2%.
With `Cc1ccc(-c2cc(-c3ccc(N(C)C)cc3)n3c(n2)nc2ccccc23)cc1`, the growth in the assay on T-47D breast is 6.32% (active); in the assay on BT-549 breast, 82.2%; in the assay with MDA-MB-435 melanoma, 65.3%; in the assay on SW-620 colon, 80.1%; with MCF7 breast, 59.2%; with HCT-116 colon, 39.4%. Further, the growth is 80.3% in the assay on HCC-2998 colon and 78.4% with KM12 colon.
`Cc1cc2nc(C(Cl)Cl)nc(-c3ccco3)n2n1`: the growth with T-47D breast was 79.2%; in the assay on BT-549 breast, 93.3%; in the assay with MDA-MB-435 melanoma, 89.4%; with SW-620 colon it was 54.1%; with MCF7 breast it was 46%; in the assay on HCT-116 colon, 74%. Also, the growth in the assay with HCC-2998 colon was 58.7%; in the assay on KM12 colon, 25.4%.
For the compound `CCCCCCCCNC(=O)c1ccc(Cn2c(CCCC)nc3c(N)nc4ccccc4c32)cc1`, the growth with T-47D breast was -38.2% (active); in the assay with BT-549 breast, 92.7%; in the assay with MDA-MB-435 melanoma, -83.1% (active); in the assay with SW-620 colon, -39.6% (active); in the assay on MCF7 breast it was -78% (active); in the assay on HCT-116 colon, -84.2% (active). Further, the figures for the growth in the assay on HCC-2998 colon and in the assay with KM12 colon were 15.5% and 42.1%, respectively.
Regarding `N#Cc1c(-c2cccs2)cc(-c2cnccn2)nc1SCC(=O)NNC(=S)Nc1ccc(F)cc1`, the growth is 102% with T-47D breast; 118% with BT-549 breast; 101% with MDA-MB-435 melanoma; 105% with SW-620 colon; 86.1% with MCF7 breast; 102% in the assay on HCT-116 colon. For the same compound, the growth in the assay on HCC-2998 colon is 109%; with KM12 colon it was 101%.
For `COc1ccc(-c2cc(-c3ccc(Cl)cc3)nc3nc(N)nn23)cc1`, the growth is 91.4% with T-47D breast; 92.3% in the assay with BT-549 breast; 102% in the assay on MDA-MB-435 melanoma; 104% in the assay with SW-620 colon; 89.9% in the assay on MCF7 breast; 98.8% with HCT-116 colon. Besides, the values for the growth in the assay with HCC-2998 colon and in the assay with KM12 colon were 100% and 99.7%, respectively.
As to `Oc1ccc(CSc2nnc(-c3cnccn3)n2-c2ccccc2)c2cccnc12`, the growth was 7.38% (active) with T-47D breast; 41.8% in the assay on BT-549 breast; 23.4% with MDA-MB-435 melanoma; 23.8% in the assay with SW-620 colon; 2.85% (active) in the assay on MCF7 breast; 19.3% in the assay on HCT-116 colon. The growth was 42.1% in the assay on HCC-2998 colon and 18.9% in the assay on KM12 colon.
For the compound `COc1ccc(NC(=O)[C@H](C)NC(=O)OC(C)(C)C)cc1C(=O)Nc1cccc(-c2cc(=O)c3c(OC)c(OC)c(OC)cc3o2)c1`, the growth was -24.7% (active) in the assay on T-47D breast; -85% (active) in the assay with BT-549 breast; 7.35% (active) in the assay on MDA-MB-435 melanoma; -25.6% (active) with SW-620 colon; -9.71% (active) in the assay on MCF7 breast; -61.7% (active) in the assay with HCT-116 colon. Besides, the growth was -60.8% (active) with HCC-2998 colon and -36.4% (active) in the assay with KM12 colon.
